# Measured values published in PubChem BioAssay (Tox21).
# Unmarked numbers belong to inactive results. Results filed as inconclusive are left out. A call without a number means that no potency is given here. Calls of active or inactive are those of the source. Unless noted, calls follow the shape of the full dose curve.
# Columns and labels:
# [1] = Nuclear factor erythroid 2-related factor 2/antioxidant responsive element (Nrf2/ARE) small molecule agonists: qHTS cell viability counter screen in human keratinocytes (AID 1919968; active = well fitted curve in the direction sought with a large enough effect in the repeat runs; an effect the other way counts as inactive or inconclusive; also: nearly all actives have a fitted effect of over 55% in size; also: potency is read from the fitted curve at half-maximal effect)
# How it was run: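 HaCaT ARE reporter line, 1,500 cells/well; 5 h settle, 37 C/5% CO2; cpd in DMSO pinned; 23 h exposure; CellTiter-Fluor, 1 h; fluorescence.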
# [2] = target: Gonadotropin-releasing hormone receptor (Homo sapiens) (UniProt P30968); assay: Human gonadotropin-releasing hormone receptor (GnRHR) small molecule agonists, calcium flux assay in GnRHR-HEK293 cells (AID 1920063); also: nearly all actives have a fitted effect of over 35% in size
# How it was run: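 GnRHR-HEK293, 1500 cells/well, 18 h 37 C/5% CO2; Ca dye 1 h 37 C; cpd pinned (DMSO), agonist mode; kinetic FL 480/540, 3 min, 1 s reads; 15 conc, n=3.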
# [3] = target: KiSS-1 receptor (Homo sapiens) (UniProt Q969F8); assay: Human kisspeptin (KISS1R) small molecule agonists, calcium flux assay in KISS1R-HEK293 cells (AID 1920064; active = well fitted curve in the direction sought with a large enough effect in the repeat runs; an effect the other way counts as inactive or inconclusive)
# How it was run: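 Stable human KISS1R HEK293 line; 18 h plating, 37 C/5% CO2; calcium dye 1 h 37 C; compound pin transfer; kinetic fluorescence Ex/Em 480/540, 3 min.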
# [4] = G protein-coupled receptor (GPCR) small molecule agonists, calcium flux assay: HEK293 wild type cell line counter screen (AID 1920065)
# How it was run: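 Kinetic fluorescence at Ex/Em 480/540, recorded every second over 3 min, served as the read-out after compound addition. Each compound was tested at 15 concentrations in triplicate on cells pre-loaded with calcium dye for 1 h.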
# [5] = p53 small molecule agonists, cell-based qHTS assay with human liver microsomes (AID 1963577); also: potency is read from the fitted curve at half-maximal effect
# How it was run: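 Cells carrying a p53-responsive bla reporter were rested 5 h (37 C, 5% CO2) before compound transfer. Human liver microsomes plus NADPH, 0.5 mg/mL final apiece, supplied metabolism during the 16 h 37 C exposure.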
# [6] = p53 small molecule agonists, cell-based qHTS assay with human liver microsomes: qHTS cell viability counter screen (AID 1963579); also: nearly all actives have a fitted effect of over 45% in size; also: potency is read from the fitted curve at half-maximal effect
# How it was run: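 Seed p53RE-bla cells at 4,000 per well; incubate 5 h at 37 C; add compound, human liver microsomes and NADPH; incubate 16 h at 37 C; add CellTiter-Glo; after 30 min at room temperature, read luminescence.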
# [7] = target: 5-hydroxytryptamine receptor 2A (Homo sapiens) (UniProt P28223); assay: 5-hydroxytryptamine receptor 2A (HTR2A) small molecule antagonists, cell-based qHTS assay (AID 1963586); also: nearly all actives have a fitted effect of over 45% in size; also: potency is read from the fitted curve at half-maximal effect
# How it was run: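 Antagonist-mode intracellular calcium assay: DOI (4 nM) added after 5 min compound pre-incubation at room temperature to dye-loaded HTR2A-CHO cells. Fluorescence followed for 3 min, sampled every second.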
# [8] = target: Muscarinic acetylcholine receptor M1 (Homo sapiens) (UniProt P11229); assay: Cholinergic receptor muscarinic 1 (CHRM1) small molecule agonists, cell-based qHTS assay (AID 1963589); also: nearly all actives have a fitted effect of over 35% in size
# How it was run: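 Human M1 in stable CHO line; 18 h plating, 1 h dye load 37 C; cpd added (agonist mode); Ca2+ fluorescence kinetic read, 1 s intervals; 15 conc, 3 runs.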
# [9] = cAMP Responsive Elements (CRE) small molecule antagonists, cell-based qHTS assay (AID 1963591; active = well fitted inhibition curve with a large enough effect in the signal ratio in the repeat runs, not every such curve was filed as active; the % refers to the signal ratio)
# How it was run: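 Beta-lactamase reporter read by FRET substrate (LiveBLAzer B/G) after 2 h at room temperature. CRE-bla HEK293T cells had received compound plus 0.25 uM (final) NKH477 for 3 h at 37 °C.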
# [10] = target: Beta-2 adrenergic receptor (Homo sapiens) (UniProt P07550); assay: Adrenergic beta2 receptor (ADRB2) small molecule antagonists, cell-based qHTS assay (AID 1963592); also: series mostly up to about 92 µM; nearly all actives have a fitted effect of over 50% in size
# How it was run: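 Cells (CHO, stable ADRB2 overexpression) incubated 18-20hr at 37C; compounds added from DMSO; agonist mix (1nM isoproterenol, 100uM IBMX, 25uM Ro-20-1724) added; 0.5hr RT; d2-cAMP and anti-cAMP-cryptate added; 1hr RT; 665/615 nm read.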
# [11] = target: D(2) dopamine receptor (Homo sapiens) (UniProt P14416); assay: Dopamine D2 receptor (DRD2) small molecule antagonists, cell-based qHTS assay (AID 1963595; active = well fitted inhibition curve with a large enough effect in the signal ratio in the repeat runs, with a control signal flat; the % refers to the signal ratio)
# How it was run: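 Antagonist mode in DRD2-HEK293 cells: after compound addition with 0.1 mM Ro20-1724, cells received quinpirole (12 nM) and NKH477 (200 nM) for 30 min at room temperature; HTRF cAMP read after 1 h detection.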
# [12] = p53 small molecule agonists, cell-based qHTS assay with rat liver microsomes (AID 1963578)
# How it was run: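 Fluorescence from a beta-lactamase reporter under a p53 response element was measured after cells had been incubated 16 h at 37 C with test compound and rat liver microsomes plus NADPH (0.5 mg/mL final each).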
# [13] = p53 small molecule agonists, cell-based qHTS assay (AID 1963582; active = well fitted activation curve with a large enough effect in the signal ratio in the repeat runs, not every such curve was filed as active; the % refers to the signal ratio)
# How it was run: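 Reporter line: p53RE-bla. Pre-incubation 5 h, 37 C, 5% CO2; compound (DMSO, pin tool) 16 h, 37 C; B/G FRET substrate 2 h RT; fluorescence intensity read.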
# [14] = target: 5-hydroxytryptamine receptor 2A (Homo sapiens) (UniProt P28223); assay: 5-hydroxytryptamine receptor 2A (HTR2A) small molecule agonists, cell-based qHTS assay (AID 1963587); also: nearly all actives have a fitted effect of over 30% in size
# How it was run: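 HTR2A-CHO cells, plated 18 h at 37 C/5% CO2, dye-loaded 1 h at 37 C; compounds in DMSO added by pin tool (agonist mode). Intracellular calcium flux read as kinetic fluorescence on FDSS over 2 min at 1 s intervals.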
# [15] = target: Muscarinic acetylcholine receptor M1 (Homo sapiens) (UniProt P11229); assay: Cholinergic receptor muscarinic 1 (CHRM1) small molecule antagonists, cell-based qHTS assay (AID 1963588); also: nearly all actives have a fitted effect of over 40% in size; also: potency is read from the fitted curve at half-maximal effect
# How it was run: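 CHRM1-CHO calcium-flux assay, antagonist mode. Cells were seeded 18 h, dye-loaded 1 h at 37 C and given compound for 5 min at RT, then acetylcholine was added at 50nM. FDSS fluorescence was read 3 min; 15 concentrations, three runs.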
# [16] = target: D(2) dopamine receptor (Homo sapiens) (UniProt P14416); assay: Dopamine D2 receptor (DRD2) small molecule agonists, cell-based qHTS assay (AID 1963594); also: nearly all actives have a fitted effect of over 35% in size
# How it was run: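 HEK293 cells stably expressing DRD2 were cultured 24 h at 37 C, then given Ro20-1724 (0.1 mM final) and compounds for 10 min at room temperature. NKH477 (200nM) was then added for 30 min. cAMP was read by HTRF.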
# [17] = p53 small molecule agonists, cell-based qHTS assay with rat liver microsomes: qHTS cell viability counter screen (AID 1963580); also: nearly all actives have a fitted effect of over 45% in size
# How it was run: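 In HCT-116 cells carrying a p53 response element-bla reporter, compounds were metabolically activated in situ by rat liver microsomes with NADPH over 16 h. Cell ATP content then served as the cytotoxicity measure.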
# [18] = p53 small molecule agonists, cell-based qHTS assay: qHTS cell viability counter screen (AID 1963581); also: nearly all actives have a fitted effect of over 45% in size
# How it was run: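 HCT-116 p53RE-bla cells, 4,000/well, plated 5 h before compound pin transfer; 16 h at 37 C; bla substrate 2 h RT; then CellTiter-Glo, 30 min RT, luminescence.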
# [19] = cAMP Responsive Elements (CRE) small molecule agonists, cell-based qHTS assay (AID 1963590)
# How it was run: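 HEK 293T CRE-bla, 2,000 cells/well, 18 h preincubation 37 C/5% CO2; cpds (DMSO) pinned, 3 h; LiveBLAzer B/G FRET substrate, 2 h RT.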
# [20] = target: Beta-2 adrenergic receptor (Homo sapiens) (UniProt P07550); assay: Adrenergic beta2 receptor (ADRB2) small molecule agonists, cell-based qHTS assay (AID 1963593);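 also: CHO cells stably overexpressing human ADRB2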
# How it was run: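 CHO cells stably over-expressing ADRB2 were plated overnight at 37C, then dosed with compounds plus a stimulation mix containing 100uM IBMX and 25uM Ro-20-1724 for 0.5hr at room temperature. cAMP was measured by HTRF competition, 1hr.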
# Chain of D(2) dopamine receptor (Homo sapiens) (P14416 whole entry, looked up): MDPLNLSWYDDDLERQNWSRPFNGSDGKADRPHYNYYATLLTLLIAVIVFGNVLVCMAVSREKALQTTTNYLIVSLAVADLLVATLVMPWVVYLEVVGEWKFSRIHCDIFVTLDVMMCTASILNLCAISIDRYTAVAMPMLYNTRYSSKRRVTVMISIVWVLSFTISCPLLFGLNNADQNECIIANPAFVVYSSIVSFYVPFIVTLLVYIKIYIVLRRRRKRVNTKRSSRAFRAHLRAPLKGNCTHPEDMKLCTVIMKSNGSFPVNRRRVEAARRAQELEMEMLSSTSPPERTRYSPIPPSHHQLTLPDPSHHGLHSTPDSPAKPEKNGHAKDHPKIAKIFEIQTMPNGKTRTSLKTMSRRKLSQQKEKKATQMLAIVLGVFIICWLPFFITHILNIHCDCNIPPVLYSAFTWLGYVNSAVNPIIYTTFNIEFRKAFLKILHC
# Chain of Muscarinic acetylcholine receptor M1 (Homo sapiens) (P11229 whole entry, looked up): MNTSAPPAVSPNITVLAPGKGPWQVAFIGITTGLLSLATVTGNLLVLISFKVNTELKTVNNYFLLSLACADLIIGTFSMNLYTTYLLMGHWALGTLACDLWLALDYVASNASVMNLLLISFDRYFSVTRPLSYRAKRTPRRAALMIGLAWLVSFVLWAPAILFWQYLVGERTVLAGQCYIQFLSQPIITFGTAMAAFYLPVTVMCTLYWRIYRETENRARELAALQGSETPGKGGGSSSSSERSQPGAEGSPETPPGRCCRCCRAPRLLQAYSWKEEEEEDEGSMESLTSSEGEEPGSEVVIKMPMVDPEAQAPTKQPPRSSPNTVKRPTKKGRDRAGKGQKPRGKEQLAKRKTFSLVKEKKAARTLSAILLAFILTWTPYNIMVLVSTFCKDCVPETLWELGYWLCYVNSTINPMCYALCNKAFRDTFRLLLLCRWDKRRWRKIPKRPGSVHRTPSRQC
# Chain of Gonadotropin-releasing hormone receptor (Homo sapiens) (P30968 whole entry, looked up): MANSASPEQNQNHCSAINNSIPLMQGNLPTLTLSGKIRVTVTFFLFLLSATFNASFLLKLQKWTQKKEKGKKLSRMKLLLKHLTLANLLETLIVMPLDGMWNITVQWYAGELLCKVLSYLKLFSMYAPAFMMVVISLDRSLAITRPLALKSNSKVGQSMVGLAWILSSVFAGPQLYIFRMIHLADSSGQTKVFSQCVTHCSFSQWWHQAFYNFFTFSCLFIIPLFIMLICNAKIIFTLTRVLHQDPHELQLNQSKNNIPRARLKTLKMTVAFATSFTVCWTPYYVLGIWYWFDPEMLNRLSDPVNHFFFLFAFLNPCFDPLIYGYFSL
# Chain of Beta-2 adrenergic receptor (Homo sapiens) (P07550 whole entry, looked up): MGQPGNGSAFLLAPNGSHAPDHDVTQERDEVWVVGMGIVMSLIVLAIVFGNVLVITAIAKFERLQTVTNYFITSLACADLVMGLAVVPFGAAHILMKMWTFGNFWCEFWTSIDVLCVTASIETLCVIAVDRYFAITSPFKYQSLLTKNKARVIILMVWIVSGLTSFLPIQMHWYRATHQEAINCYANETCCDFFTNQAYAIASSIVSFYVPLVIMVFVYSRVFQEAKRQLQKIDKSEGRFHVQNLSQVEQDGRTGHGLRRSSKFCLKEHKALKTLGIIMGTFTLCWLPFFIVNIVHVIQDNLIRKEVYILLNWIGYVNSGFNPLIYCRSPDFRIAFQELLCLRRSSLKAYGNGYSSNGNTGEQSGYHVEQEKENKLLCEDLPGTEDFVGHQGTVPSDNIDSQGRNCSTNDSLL
# Chain of 5-hydroxytryptamine receptor 2A (Homo sapiens) (P28223 whole entry, looked up): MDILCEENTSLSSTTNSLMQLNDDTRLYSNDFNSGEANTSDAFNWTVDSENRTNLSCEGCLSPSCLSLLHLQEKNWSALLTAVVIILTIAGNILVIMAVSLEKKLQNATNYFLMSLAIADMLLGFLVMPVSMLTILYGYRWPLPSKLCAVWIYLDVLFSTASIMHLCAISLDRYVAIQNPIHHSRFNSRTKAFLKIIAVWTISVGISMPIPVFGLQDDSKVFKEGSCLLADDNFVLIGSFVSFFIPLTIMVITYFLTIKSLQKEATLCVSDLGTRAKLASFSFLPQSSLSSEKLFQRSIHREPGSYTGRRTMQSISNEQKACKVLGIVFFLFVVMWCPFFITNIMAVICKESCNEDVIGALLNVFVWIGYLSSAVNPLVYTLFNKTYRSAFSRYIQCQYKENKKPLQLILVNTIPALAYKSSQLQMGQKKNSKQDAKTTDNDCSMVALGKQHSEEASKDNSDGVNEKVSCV
# Chain of KiSS-1 receptor (Homo sapiens) (Q969F8 whole entry, looked up): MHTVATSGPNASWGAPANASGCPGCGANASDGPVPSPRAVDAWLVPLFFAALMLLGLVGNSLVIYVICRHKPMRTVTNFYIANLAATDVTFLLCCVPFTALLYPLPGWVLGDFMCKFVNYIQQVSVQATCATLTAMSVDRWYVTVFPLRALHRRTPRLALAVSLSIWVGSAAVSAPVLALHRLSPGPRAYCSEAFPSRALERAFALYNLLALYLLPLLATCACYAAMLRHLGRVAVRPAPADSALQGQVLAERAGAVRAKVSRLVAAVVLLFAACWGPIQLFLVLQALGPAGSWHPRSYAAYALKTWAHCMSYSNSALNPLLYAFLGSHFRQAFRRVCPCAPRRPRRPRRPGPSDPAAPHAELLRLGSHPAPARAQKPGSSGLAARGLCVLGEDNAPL
Structure (SMILES),Potency [1],Potency [2],Potency [3],Potency [4],Potency [5],Potency [6],Potency [7],Potency [8],Potency [9],Potency [10],Potency [11],Potency [12],Potency [13],Potency [14],Potency [15],Potency [16],Potency [17],Potency [18],Potency [19],Potency [20]
Oc1c(I)cc(I)cc1I,30.6 µM (active),inactive,inactive,inactive,inactive,inactive,42.1 µM (active),inactive,inactive,inactive,inactive,,,,,,,,,
CC(C)Oc1cccc(NC(=O)c2ccccc2C(F)(F)F)c1,inactive,inactive,inactive,inactive,,inactive,,inactive,,,,inactive,inactive,inactive,0.0119 µM (active),inactive,,,,
C[C@H](CN1CCOCC1)C(C(=O)N1CCCC1)(c1ccccc1)c1ccccc1,inactive,inactive,inactive,inactive,,inactive,inactive,inactive,inactive,inactive,inactive,inactive,,inactive,,inactive,inactive,inactive,,
COP(=S)(OC)Oc1cc(Cl)c(I)cc1Cl,inactive,inactive,inactive,inactive,,inactive,inactive,inactive,inactive,inactive,inactive,,,inactive,inactive,,inactive,inactive,inactive,inactive
COc1ccc(/C(=C/C(=O)N2CCOCC2)c2ccc(Cl)cc2)cc1OC,inactive,inactive,inactive,inactive,,inactive,,inactive,,inactive,inactive,inactive,inactive,inactive,inactive,inactive,inactive,inactive,,inactive
O=[N+]([O-])[O-].[Tl+],inactive,inactive,inactive,inactive,,inactive,inactive,inactive,inactive,inactive,inactive,,,inactive,inactive,,inactive,inactive,inactive,
IC(I)=C(I)I,27.3 µM (active),inactive,inactive,inactive,inactive,16.2 µM (active),inactive,inactive,,,,,,inactive,inactive,inactive,,,,
C1=CCC=C1,inactive,inactive,inactive,inactive,,inactive,inactive,inactive,inactive,inactive,inactive,,,inactive,inactive,inactive,inactive,inactive,,
CCOP(=S)(OCC)SCS(=O)(=O)C(C)(C)C,inactive,inactive,inactive,inactive,1.82 µM (active),inactive,inactive,inactive,inactive,inactive,inactive,,,inactive,inactive,inactive,,inactive,inactive,
O=c1[nH]c2ccccc2n1CCCN1CCC(n2c(=O)[nH]c3cc(Cl)ccc32)CC1,inactive,inactive,inactive,inactive,,inactive,,,,,,inactive,,,,,inactive,inactive,,
CCCC(C)C1(CC)C(=O)N=C(S)NC1=O (configuration not stated),inactive,inactive,inactive,inactive,,inactive,inactive,,inactive,inactive,,,,inactive,,inactive,inactive,inactive,inactive,
CCOP(=S)(OCC)Oc1nc(Cl)n(C(C)C)n1,inactive,inactive,inactive,inactive,,inactive,inactive,inactive,inactive,inactive,inactive,,,inactive,inactive,inactive,inactive,inactive,inactive,inactive
CCOP(=S)(OCC)SCCS(=O)(=O)CC,inactive,inactive,inactive,inactive,,inactive,,inactive,inactive,inactive,inactive,,inactive,inactive,inactive,inactive,inactive,inactive,inactive,inactive
O=C(O)c1ccccc1C(=O)Nc1cccc2ccccc12,inactive,inactive,inactive,inactive,,inactive,inactive,inactive,inactive,inactive,,inactive,inactive,inactive,,inactive,inactive,inactive,inactive,
